Results as given in PubChem BioAssay.
Activity calls are given as the source filed them.

Columns and labels:
[1] = tested on: Plasmodium falciparum Sir2 (PF13_0152, Sir2A); assay: pfSir2 binders on small-molecule microarrays, primary screen, biochemical, small-molecule microarray, 635 nm fluorescence (AID 1098); conditions: small-molecule microarray binding, fluorescence 635 nm; higher = more signal;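 further: score merges spot fluorescence intensity with its signal-to-noise ratio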
[2] = small-molecule microarray binders of probe aDKK1, primary screen, biochemical, biotinylated probe, 635/667 nm fluorescence (AID 1099); conditions: higher = more signal;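 further: score merges 667nm spot fluorescence with signal to noise across triplicate slides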
[3] = small-molecule microarray binders of probe aCHRDL2, primary screen, biochemical, biotinylated probe, 635/667 nm fluorescence (AID 1100); conditions: higher = more signal
[4] = splicing luciferase reporter signal modulators, primary screen, spliceosome inhibition project, cell-based, HEK293, splice +/- reporter (AID 1101); conditions: luminescence, 24 h, higher = more signal, called active from +8 up or from −8 down;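 further: HEK293 cells carrying a splicing-competent luciferase reporter gene; test concentration not given here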
[5] = biological target: Fibroblast growth factor 10 (Homo sapiens) (UniProt O15520); assay: FGF10 binders on small-molecule microarrays, primary screen, biochemical, small-molecule microarray, 635 nm fluorescence (AID 1102); conditions: FGF10 binding, fluorescence 635 nm, higher = more signal
Chain of Fibroblast growth factor 10 (Homo sapiens) (O15520 whole entry, looked up): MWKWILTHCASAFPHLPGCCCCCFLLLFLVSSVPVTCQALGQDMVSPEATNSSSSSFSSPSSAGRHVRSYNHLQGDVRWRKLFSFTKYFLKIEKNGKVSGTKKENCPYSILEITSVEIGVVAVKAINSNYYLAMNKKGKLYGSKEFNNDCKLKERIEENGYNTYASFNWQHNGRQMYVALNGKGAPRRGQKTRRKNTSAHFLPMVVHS

[6] = tested on: glycogen synthase kinase-3 (GSK3A per assay name; protocol says GSK3B); assay: GSK3 binders on small-molecule microarrays, primary screen, biochemical, small-molecule microarray, 635 nm fluorescence, GSK3A (AID 1103); conditions: small-molecule microarray binding, fluorescence 635 nm; higher = more signal; further: the record names both GSK3A and GSK3B
[7] = biological target: Epidermal growth factor receptor (Homo sapiens) (UniProt P00533); assay: EGFR binders on small-molecule microarrays, primary screen, biochemical, small-molecule microarray, 635 nm fluorescence (AID 1104); conditions: EGFR binding, higher = more signal;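 further: score merges 667 nm emission intensity with spot signal to noise over triplicate slides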
Chain of Epidermal growth factor receptor (Homo sapiens) (P00533 whole entry, looked up): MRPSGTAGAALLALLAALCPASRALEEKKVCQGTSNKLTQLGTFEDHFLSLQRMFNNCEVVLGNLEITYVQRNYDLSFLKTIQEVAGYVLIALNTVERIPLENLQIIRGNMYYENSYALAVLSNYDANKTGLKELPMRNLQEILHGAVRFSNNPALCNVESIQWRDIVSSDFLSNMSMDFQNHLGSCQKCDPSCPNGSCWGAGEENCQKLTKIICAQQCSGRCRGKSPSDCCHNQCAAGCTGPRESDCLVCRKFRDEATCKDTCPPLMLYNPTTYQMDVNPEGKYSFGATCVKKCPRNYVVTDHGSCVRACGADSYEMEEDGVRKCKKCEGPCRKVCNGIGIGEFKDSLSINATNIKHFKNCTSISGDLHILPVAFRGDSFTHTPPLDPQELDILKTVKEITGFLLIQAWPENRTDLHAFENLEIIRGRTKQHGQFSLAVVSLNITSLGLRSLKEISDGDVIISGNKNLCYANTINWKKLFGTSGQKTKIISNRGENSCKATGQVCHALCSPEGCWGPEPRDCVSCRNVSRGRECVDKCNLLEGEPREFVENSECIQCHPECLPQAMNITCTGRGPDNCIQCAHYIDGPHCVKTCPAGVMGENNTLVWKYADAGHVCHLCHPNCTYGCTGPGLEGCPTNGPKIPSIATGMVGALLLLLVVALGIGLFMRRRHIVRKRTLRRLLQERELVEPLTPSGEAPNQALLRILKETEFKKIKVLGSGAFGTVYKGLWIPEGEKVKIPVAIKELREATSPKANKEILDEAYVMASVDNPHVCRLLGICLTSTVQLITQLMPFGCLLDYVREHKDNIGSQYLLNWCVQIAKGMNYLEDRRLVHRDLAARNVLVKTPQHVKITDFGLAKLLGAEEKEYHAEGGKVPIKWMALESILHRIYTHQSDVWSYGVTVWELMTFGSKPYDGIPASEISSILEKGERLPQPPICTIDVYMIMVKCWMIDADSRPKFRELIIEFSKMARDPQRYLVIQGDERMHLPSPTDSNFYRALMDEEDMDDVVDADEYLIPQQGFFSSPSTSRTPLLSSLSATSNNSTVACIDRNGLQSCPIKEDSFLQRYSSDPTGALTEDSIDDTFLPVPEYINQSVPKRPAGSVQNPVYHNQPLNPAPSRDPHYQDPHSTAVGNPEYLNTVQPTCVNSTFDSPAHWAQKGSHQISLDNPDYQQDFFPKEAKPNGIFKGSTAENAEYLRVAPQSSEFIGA

[8] = biological target: Follistatin-related protein 3 (Homo sapiens) (UniProt O95633); assay: FSTL3 binders on small-molecule microarrays, primary screen, biochemical, small-molecule microarray, 635 nm fluorescence (AID 1105); conditions: FSTL3 binding, higher = more signal;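 further: score merges emission near 667 nm and signal to noise per printed spot across three slides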
Chain of Follistatin-related protein 3 (Homo sapiens) (O95633 whole entry, looked up): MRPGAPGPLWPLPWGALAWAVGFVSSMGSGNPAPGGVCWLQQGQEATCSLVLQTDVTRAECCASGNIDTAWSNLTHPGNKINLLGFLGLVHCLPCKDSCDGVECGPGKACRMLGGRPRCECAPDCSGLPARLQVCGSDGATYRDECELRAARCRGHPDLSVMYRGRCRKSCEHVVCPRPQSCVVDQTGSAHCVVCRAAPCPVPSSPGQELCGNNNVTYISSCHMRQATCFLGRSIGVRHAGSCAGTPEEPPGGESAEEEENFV

[9] = biological target: Dickkopf-related protein 1 (Homo sapiens) (UniProt O94907); assay: DKK1 binders on small-molecule microarrays, primary screen, biochemical, small-molecule microarray, 635 nm fluorescence scan (AID 1106); conditions: DKK1 binding, higher = more signal;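 further: score merges emission near 667 nm with signal to noise over three replicate slides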
Chain of Dickkopf-related protein 1 (Homo sapiens) (O94907 whole entry, looked up): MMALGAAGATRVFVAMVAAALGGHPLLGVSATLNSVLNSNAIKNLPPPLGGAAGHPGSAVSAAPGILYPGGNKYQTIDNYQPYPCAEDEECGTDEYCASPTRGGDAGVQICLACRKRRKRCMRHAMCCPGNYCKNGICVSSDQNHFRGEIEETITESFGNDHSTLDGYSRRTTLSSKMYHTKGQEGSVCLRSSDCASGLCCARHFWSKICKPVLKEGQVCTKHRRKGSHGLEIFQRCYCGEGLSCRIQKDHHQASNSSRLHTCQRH

[10] = tested on: Inhibin beta A chain (activin A); assay: INHBA (activin A) binders on microarrays, primary screen, biochemical, small-molecule microarray, 635 nm fluorescence scan (AID 1107); conditions: small-molecule microarray binding, higher = more signal;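 further: mouse activin A protein probed at 4.33 µg/mL on printed slides; score merges bound-protein fluorescence near 667 nm with spot signal-to-noise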
[11] = tested on: Human papillomavirus type 1a protein E7 (residues 44-93); assay: HPV1a E7 fragment binders on microarrays, primary screen, biochemical, small-molecule microarray, residues 44-93, 635 nm fluorescence (AID 1108); conditions: small-molecule microarray binding, fluorescence 635 nm; higher = more signal;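 further: E7 fragment applied at 1 µg/mL in TBST for 1 h at 4 C; score combines spot fluorescence with its signal to noise ratio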
[12] = modulators of HCV replicon luciferase signal, primary screen, HCV replication inhibitor project, Huh7 cells, luciferase reporter (AID 1109); conditions: 48 h, higher = more signal;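 further: huh7 hepatoma cells harbouring a luciferase neomycin HCV replicon reporter; luciferase luminescence as measure of HCV replicon replication; test concentration not given here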
[13] = biological target: Left-right determination factor 2 (Homo sapiens) (UniProt O00292); assay: LEFTY2 binders on small-molecule microarrays, primary screen, biochemical, small-molecule microarray, 635 nm fluorescence scan (AID 1110); conditions: LEFTY2 binding, higher = more signal
Chain of Left-right determination factor 2 (Homo sapiens) (O00292 whole entry, looked up): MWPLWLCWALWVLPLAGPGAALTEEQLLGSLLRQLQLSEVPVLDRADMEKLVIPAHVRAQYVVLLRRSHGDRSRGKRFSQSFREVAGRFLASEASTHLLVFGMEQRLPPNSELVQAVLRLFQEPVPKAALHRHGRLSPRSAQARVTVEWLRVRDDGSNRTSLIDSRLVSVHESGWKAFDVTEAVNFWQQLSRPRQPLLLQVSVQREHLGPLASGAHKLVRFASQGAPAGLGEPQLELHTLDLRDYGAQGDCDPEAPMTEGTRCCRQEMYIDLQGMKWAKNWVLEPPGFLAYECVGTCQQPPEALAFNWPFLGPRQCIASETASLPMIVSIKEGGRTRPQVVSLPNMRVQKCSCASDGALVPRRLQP

[14] = biological target: Calmodulin-1 (Homo sapiens) (UniProt P0DP23); assay: CALM1 binders on microarrays, EGTA buffer, profiling panel, biochemical, small-molecule microarray, Cy5-labelled CALM1 (AID 1111); conditions: Cy5-CALM1 binding fluorescence, higher = more signal;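 further: labelled calmodulin applied in Tris saline Tween buffer holding calcium plus EGTA and DTT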
[15] = biological target: Calmodulin-1 (Homo sapiens) (UniProt P0DP23); assay: calcium-bound CALM1 binders on microarrays, profiling panel, artefact control for SMM control-protein annotation, biochemical, small-molecule microarray, Cy5-labelled CALM1, plus calcium (AID 1112); conditions: Cy5-CALM1 binding fluorescence, higher = more signal;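 further: score merges spot fluorescence with signal to noise from triplicate slides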
[16] = small-molecule microarray binders of probe aWnt5a, primary screen, biochemical, biotinylated probe, 635/667 nm fluorescence (AID 1113); conditions: higher = more signal;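 further: score merges 667 nm fluorescence intensity with signal-to-noise per printed feature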
[17] = small-molecule microarray binders of probe aShh, primary screen, biochemical, biotinylated probe, 635/667 nm fluorescence (AID 1114); conditions: higher = more signal;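 further: probe is biotin-labelled aShh protein from a stem cell growth factor screen; measures binding of labelled protein to compounds printed on the slide; score merges feature fluorescence at 667 nm with signal-to-noise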
[18] = small-molecule microarray binders of probe aNog, primary screen, biochemical, biotinylated probe, 635/667 nm fluorescence (AID 1115); conditions: higher = more signal;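 further: probe is biotinylated aNog protein used at 0.15 µg/mL for 1 h at 4 C; z-score combines 667 nm fluorescence of each spot with its signal to noise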
[19] = biological target: Torsin-1A-interacting protein 1 (Homo sapiens) (UniProt Q5JTV8); assay: LAP1 binders from COS7 cell lysate, primary screen, small-molecule microarray, 635/667 nm fluorescence (AID 1116); conditions: COS7-hLAP1 lysate binding, 635 nm fluorescence, higher = more signal
Chain of Torsin-1A-interacting protein 1 (Homo sapiens) (Q5JTV8 whole entry, looked up): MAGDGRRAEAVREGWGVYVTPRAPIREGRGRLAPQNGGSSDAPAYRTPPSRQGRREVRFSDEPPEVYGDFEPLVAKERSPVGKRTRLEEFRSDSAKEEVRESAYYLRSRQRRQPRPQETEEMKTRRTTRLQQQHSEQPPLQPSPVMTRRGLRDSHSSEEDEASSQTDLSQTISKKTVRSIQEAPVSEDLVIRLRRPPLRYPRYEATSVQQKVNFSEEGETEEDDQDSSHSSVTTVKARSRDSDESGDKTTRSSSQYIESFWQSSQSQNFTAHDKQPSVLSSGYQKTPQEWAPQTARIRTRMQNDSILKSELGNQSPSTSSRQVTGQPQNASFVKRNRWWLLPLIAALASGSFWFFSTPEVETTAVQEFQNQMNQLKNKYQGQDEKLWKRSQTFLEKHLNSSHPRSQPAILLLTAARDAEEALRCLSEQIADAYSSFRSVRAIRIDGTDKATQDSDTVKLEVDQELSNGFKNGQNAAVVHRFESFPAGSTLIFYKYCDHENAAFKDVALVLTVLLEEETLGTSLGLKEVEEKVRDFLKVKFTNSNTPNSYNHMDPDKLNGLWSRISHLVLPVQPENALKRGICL

[20] = biological target: Alpha-bungarotoxin (Bungarus multicinctus) (UniProt P60615); assay: alpha-bungarotoxin binders on microarray, profiling panel, artefact control for SMM control protein annotation, biochemical, small-molecule microarray, Alexa647 label, 635/667 nm fluorescence (AID 1117); conditions: alpha-BTX-A647 binding fluorescence, higher = more signal
Chain of Alpha-bungarotoxin (Bungarus multicinctus) (P60615 whole entry, looked up): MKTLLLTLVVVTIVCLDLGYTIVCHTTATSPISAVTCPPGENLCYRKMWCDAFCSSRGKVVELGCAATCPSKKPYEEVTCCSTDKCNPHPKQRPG

SMILES	composite z-score [1]	composite z-score [2]	composite z-score [3]	z-score [4]	composite z-score [5]	composite z-score [6]	composite z-score [7]	composite z-score [8]	composite z-score [9]	composite z-score [10]	composite z-score [11]	z-score [12]	composite z-score [13]	composite z-score [14]	composite z-score [15]	composite z-score [16]	composite z-score [17]	composite z-score [18]	composite z-score [19]	composite z-score [20]
C[N+](C)(C)CCCC[C@@H]1NC(=O)[C@H]2C[C@@H](C(=O)NCCCCCNC(=O)CS)[C@@H](c3ccc(O)cc3)N2C1=O	1.43	-0.0443	0.161	-0.744 (inactive)	0.499	0.57	0.0872	-0.0399	0.312	0.425	0.727	0.215	0.355	0.956	0.213	0.0101	-0.0553	-0.373	2.49	-0.256
C=CCC(OC(C)=O)[C@@H]1[C@@H](N(Cc2ccc(-c3cccc(C(F)(F)F)c3)o2)C(=O)Cc2ccc(OC)cc2)c2cc(OCCCO)ccc2N1C(=O)c1ccc2ccccc2n1 (stereo not given in full)	0.51	-0.107	0.621	-0.492 (inactive)	0.104	-1.24	-0.567	0.0391	0.062	1.58	-0.551	0.185	-0.323	-0.698	-0.605	-0.0017	-0.0904	0.227	-0.366	-0.362
CCCC=C(CCC)[C@@H](NS(=O)(=O)c1ccc(Cl)cc1)c1ccccc1	0.6	0.619	0.951	-1.69 (inactive)	-0.686	-1.03	-0.972	-1.29	-0.979	0.351	-0.201	-0.777	-1.34	0.451	0.781	0.954	0.508	1.07	-1.24	0.64
CC(=O)n1cc(C(O)C2C=CC3C(=O)N(c4ccccc4)C(=O)C3N2Nc2ccccc2F)c2ccccc21 (stereo not given)	1.76	-0.167	0.483	-1.68 (inactive)	-0.191	-0.0798	-0.801	-0.638	-1.18	-0.551	1.13	-0.159	-0.747	1.64	-0.494	-0.0566	0.0723	-0.305	0.488	0.403
CC(C)(C)N1CC=CC23O[C@@H]4/C=C\CCCOC(=O)C4[C@H]2C(=O)N(CCCCCCO)[C@@H]3C1=O (stereo not given in full)	0.873	-0.204	0.63	-0.725 (inactive)	-0.374	-0.749	-0.741	0.0927	-0.857	0.705	-0.802	-0.762	-1.03	-0.558	0.337	-0.0873	0.0952	0.382	1.24	-1.34
